Laboratory results published in PubChem BioAssay (NCI).
The panel holds about 83,000 compounds, 20% with a hit somewhere; the sample as a whole holds those more often.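 Treatment: one concentration, 48 hours, 96-well format. Scoring: percent growth, with anything below 10 considered active.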 Calls of active or inactive are those of the source.

Tests used:
Assay in all cases: NCI-60 one-dose screen, 48 h (100 = growth as untreated, 0 = no growth, -100 = all killed)
Conditions in all cases: 10 µM unless noted
[1] = tested on: NCI-H23 lung
[2] = tested on: NCI-H226 lung
[3] = tested on: NCI-H322M lung
[4] = tested on: HOP-62 NSCLC
[5] = tested on: NCI-H460 lung
[6] = tested on: HOP-92 NSCLC
[7] = tested on: NCI-H522 lung
[8] = tested on: A549/ATCC NSCLC
[9] = tested on: 786-0 renal
[10] = tested on: COLO 205 colon

Measured: growth

Clc1ccc(-c2cc(-c3ccccc3)nc(NCCNc3ccnc4cc(Cl)ccc34)n2)cc1
active: [5] -51.6% | [7] -35.9% | [9] -90.9% | [10] -81.2%
inactive: [1] 74.3% | [2] 78.5% | [3] 44.6% | [4] 81.2% | [6] 31.8% | [8] 36.3%

CCOC(=O)c1[nH]c2c(c1C)-c1[nH]c(=O)c(S(=O)(=O)c3ccccc3)cc1SC2
inactive: [1] 35.4% [100 µM] | [2] 37.9% [100 µM] | [3] 42.4% [100 µM] | [4] 34.3% [100 µM] | [5] 38.2% [100 µM] | [8] 43.7% [100 µM] | [9] 21.1% [100 µM]
active: [6] -27.4% [100 µM] | [7] -0.182% [100 µM] | [10] -25.8% [100 µM]

CO[C@H](C(=O)[C@@H](O)[C@@H](C)O)[C@@H]1Cc2cc3cc(O[C@H]4C[C@@H](O[C@H]5C[C@@H](O)[C@H](O)C(C)O5)[C@H](O)C(C)(O)O4)cc(O)c3c(O)c2C(=O)[C@H]1O[C@H]1C[C@@H](O[C@H]2C[C@@H](O[C@H]3C[C@@H](OC)[C@H](O)C(C)O3)[C@@H](O)C(C)O2)[C@H](O)C(C)O1 (stereo not given in full)
inactive: [1] 16.4% | [3] 21.1% | [5] 12.9% | [6] 25.2% | [9] 26.6%
active: [2] -29.7% | [4] 1.64% | [7] -17.6% | [8] 6.26% | [10] -42.4%

O=C(Cc1cccc(OC(F)(F)F)c1)Nc1ccc(CCCCc2nnc(NC(=O)Cc3ccccn3)s2)nn1
inactive: [1] 80.3% | [2] 60.6% | [3] 39.8% | [4] 74.5% | [5] 74.2% | [7] 44.3% | [8] 43.2% | [9] 46.3% | [10] 88.8%
active: [6] -4.64%

NNCCc1ccc(NC(=O)CCCc2ccc(C(=O)Nc3ccccc3N)cc2)cc1
inactive: [1] 76.5% | [2] 74.3% | [3] 87% | [4] 69.6% | [5] 66.3% | [6] 31.2% | [7] 13.1% | [8] 85.4% | [9] 81.6% | [10] 75.6%

CC(=O)c1ccc(Nc2nccc(-c3ccc4ccccc4c3)n2)cc1
inactive: [1] 94.4% | [2] 57.1% | [3] 97.8% | [4] 102% | [5] 98.4% | [6] 97.5% | [7] 45.6% | [8] 89.1% | [9] 96.9% | [10] 105%

Nc1[nH]c(=S)nc2oc(-c3ccccc3)c(-c3ccccc3)c12
inactive: [1] 94.5% | [2] 107% | [3] 105% | [4] 86.6% | [5] 113% | [6] 102% | [7] 94.8% | [8] 98.1% | [9] 103% | [10] 121%

Cc1ccc(CNc2ccc3nc(CCC(C)C)[nH]c3c2)cc1
inactive: [1] 94.2% | [2] 89.8% | [3] 100% | [4] 99.6% | [5] 106% | [6] 56.7% | [7] 84.2% | [8] 97.6% | [9] 84% | [10] 102%

O=C(CSc1nc(-c2ccccc2)cc(=O)[nH]1)Nc1nc(-c2ccccc2)cs1
inactive: [1] 84.3% | [2] 76.2% | [3] 93.4% | [4] 109% | [5] 106% | [6] 72.5% | [7] 74.4% | [8] 95.3% | [9] 103% | [10] 115%

Cc1ccc2nc(/C(C#N)=C(/CCCO)NC(Cc3ccccc3)C(=O)OCc3ccccc3)[nH]c(=O)c2c1 (stereo not given)
inactive: [1] 43% | [2] 103% | [3] 94.4% | [4] 88.2% | [5] 110% | [6] 108% | [7] 112% | [8] 114% | [9] 93.9% | [10] 87.8%

Cc1c(Cl)cccc1C(=O)Nc1nc2c(s1)CN(C(=O)c1ccc(C(F)(F)F)cc1)CC2
active: [5] 0.935% | [10] 6.86%
inactive: [1] 33.7% | [2] 50.9% | [3] 45.2% | [4] 41.8% | [6] 35.9% | [7] 11.4% | [8] 25.5% | [9] 40.3%

CCNC(=O)Oc1ccc(/C(=C(/CC)Cc2ccccc2)c2ccc(OCCN3CCCC3)cc2)cc1
inactive: [1] 101% | [2] 99.4% | [3] 91% | [4] 83.2% | [5] 94.1% | [6] 62.1% | [7] 100% | [8] 98.4% | [9] 91.2% | [10] 102%

CCOC(=O)/C=C1\S/C(=N\Nc2cc(=O)[nH]c3ccccc23)N(c2ccccc2)C1=O
inactive: [1] 97.9% | [2] 95.4% | [3] 101% | [4] 92.1% | [5] 107% | [6] 88.8% | [7] 96.7% | [8] 103% | [9] 101% | [10] 106%
